Where “and” joins values, the source holds several entries; their conditions need not be identical. Identical values can stand only once. Records with an inconclusive call do not appear. Calls of active or inactive are those of the source. Calls come from the whole dose curve; as a rule, active = well fitted curve in the direction sought with a large enough effect; inconclusive = small, poorly fitted or top-dose-only effect, or another doubt; inactive = no such curve, though single readings can be large; an effect the other way counts as inactive or inconclusive.
Experiments:
3D7 = test: qHTS profiling for inhibitors of Plasmodium falciparum proliferation (AID 504749); note: nearly all actives have a fitted effect of over 60% in size; settings: P. falciparum in erythrocytes, SYBR Green DNA, 72 h; series mostly up to 28.7 µM
In short: (§1)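 Readout was DNA-dye fluorescence from lysed cultures, ex 485/em 535 nm. Parasitized red cells had grown 72 h with compound; data scaled between 0.29 uM artemisinin and DMSO wells and corrected using vehicle-only plates.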

C2A = test: as above; settings: P. falciparum in erythrocytes, SYBR Green DNA, 72 h; series mostly up to 28.7 µM
In short: as §1

CP191 = test: as above; settings: P. falciparum in erythrocytes, SYBR Green DNA, 72 h; series mostly up to 28.7 µM
In short: as §1

CP201 = test: as above; settings: P. falciparum in erythrocytes, SYBR Green DNA, 72 h; series mostly up to 28.7 µM
In short: as §1

CP215 = test: as above; settings: P. falciparum in erythrocytes, SYBR Green DNA, 72 h; series mostly up to 28.7 µM
In short: as §1

CP238 = test: as above; settings: P. falciparum in erythrocytes, SYBR Green DNA, 72 h; series mostly up to 28.7 µM
In short: as §1

CP262 = test: as above; settings: P. falciparum in erythrocytes, SYBR Green DNA, 72 h; series mostly up to 28.7 µM
In short: as §1

CP265 = test: as above; settings: P. falciparum in erythrocytes, SYBR Green DNA, 72 h; series mostly up to 12.8 µM
In short: as §1

CP266 = test: as above; settings: P. falciparum in erythrocytes, SYBR Green DNA, 72 h; series mostly up to 12.8 µM
In short: as §1

CP286 = test: as above; settings: P. falciparum in erythrocytes, SYBR Green DNA, 72 h; series mostly up to 28.7 µM
In short: as §1

CP305 = test: as above; settings: P. falciparum in erythrocytes, SYBR Green DNA, 72 h; series mostly up to 28.7 µM
In short: as §1

CP325 = test: as above; settings: P. falciparum in erythrocytes, SYBR Green DNA, 72 h; series mostly up to 28.7 µM
In short: as §1

CP329 = test: as above; settings: P. falciparum in erythrocytes, SYBR Green DNA, 72 h; series mostly up to 28.7 µM
In short: as §1

DIV14 = test: as above; settings: P. falciparum in erythrocytes, SYBR Green DNA, 72 h; series mostly up to 28.7 µM
In short: as §1

DIV30 = test: as above; settings: P. falciparum in erythrocytes, SYBR Green DNA, 72 h; series mostly up to 28.7 µM
In short: as §1

HB3 = test: as above; settings: P. falciparum in erythrocytes, SYBR Green DNA, 72 h; series mostly up to 28.7 µM
In short: as §1

P93_24 = test: as above; settings: P. falciparum in erythrocytes, SYBR Green DNA, 72 h; series mostly up to 28.7 µM
In short: as §1

PAD = test: as above; settings: P. falciparum in erythrocytes, SYBR Green DNA, 72 h; series mostly up to 28.7 µM
In short: as §1

PC26 = test: as above; settings: P. falciparum in erythrocytes, SYBR Green DNA, 72 h; series mostly up to 28.7 µM
In short: as §1

[1] = qHTS assay for cell viability of HEK293 cells (AID 743288); settings: ATP luminescence (CellTiter-Glo), 18 h; max response: hits give low values; note: nearly all actives have a fitted effect of over 50% in size; for max response: % is set by controls: 0 for no effect and ±100 for the full control effect
In short: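 Luminescent ATP quantitation served as the viability read-out. Cells (parental HEK293, 2,000/well) received compounds after at least 5 h at 37 C and were exposed for 18 h before a 30 min room-temperature reagent step.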
Potency is the fitted concentration of half-maximal effect.

CNC(C)[C@@H](O)c1ccccc1 (some centres not stated)
inactive: Potency (3D7) | Potency (C2A) | Potency (CP191) | Potency (CP201) | Potency (CP215) | Potency (CP238) | Potency (CP262) | Potency (CP265) | Potency (CP266) | Potency (CP286) | Potency (CP305) | Potency (CP325) | Potency (CP329) | Potency (DIV14) | Potency (DIV30) | Potency (HB3) | Potency (P93_24) | Potency (PAD) | Potency (PC26)

CCCCCCCCCc1ccc(O)cc1
inactive: max response [1] -7.88%

CCCCSP(=O)(SCCCC)SCCCC
inactive: max response [1] -3.57%

CCC(C)C1O[C@]2(C=CC1C)CC1CC(C/C=C(\C)[C@H](OC3CC(OC)C(O[C@H]4CC(OC)[C@@H](O)C(C)O4)C(C)O3)[C@@H](C)/C=C/C=C3\COC4C(O)C(C)=C[C@H](C(=O)O1)[C@@]34O)O2 (some centres not stated)
inactive: Potency (CP262)
active: Potency (3D7) 11.2 µM | Potency (C2A) 12.6 µM | Potency (CP191) 7.94 µM | Potency (CP201) 16.9 µM | Potency (CP215) 13.5 µM | Potency (CP265) 8.91 µM | Potency (CP305) 12 µM | Potency (CP329) 9.53 µM | Potency (DIV14) 12 µM | Potency (PC26) 7.57 µM

CC([C@H](O)c1ccccc1)N(C)C (some centres not stated)
inactive: Potency (3D7) | Potency (C2A) | Potency (CP191) | Potency (CP201) | Potency (CP215) | Potency (CP238) | Potency (CP262) | Potency (CP265) | Potency (CP266) | Potency (CP286) | Potency (CP305) | Potency (CP325) | Potency (CP329) | Potency (DIV30) | Potency (HB3) | Potency (P93_24) | Potency (PAD) | Potency (PC26)

CCC(=O)Nc1ccc(Cl)c(Cl)c1
inactive: max response [1] 1.17%

O=c1ccc2cc(O[C@H]3O[C@@H](CO)[C@@H](O)[C@@H](O)[C@@H]3O)c(O)cc2o1
inactive: Potency (C2A) | Potency (CP191) | Potency (CP201) | Potency (CP215) | Potency (CP238) | Potency (CP262) | Potency (CP265) | Potency (CP266) | Potency (CP286) | Potency (CP305) | Potency (CP325) | Potency (CP329) | Potency (DIV14) | Potency (DIV30) | Potency (HB3) | Potency (P93_24) | Potency (PAD) | Potency (PC26)

CCS(=O)CCSP(=O)(OC)OC (configuration not stated)
inactive: max response [1] -4.96%

COP(N)(=O)SC (configuration not stated)
inactive: max response [1] -4.36% and -1.51%

O=C1C(Cl)=C(Cl)C(=O)C(Cl)=C1Cl
active: Potency [1] 39.8 µM

— PubChem BioAssay (NCATS)
